In PubChem BioAssay:
For some assays here: Potency and affinity values are given separately. Calls of active or inactive are those of the source. Unless noted, the rule behind the calls is not given here.

What was measured:
[1] = antimalarial activity against Dd2 strain (AID 2302;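 active = growth inhibition above 50% at the single 2 µM test dose, taken to imply half-maximal potency below 2 µM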;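 note: 0% = DMSO untreated growth and 100% = chloroquine plus artemisinin killed control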); settings: P. falciparum Dd2 in RBCs, LDH growth readout, 72 h; at 2 µM; stronger effect = higher value
[2] = human hepatoma cell viability loss – ATP luminescence, cytotoxicity control for P. falciparum antimalarial project, primary screen (AID 2303;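 active = inhibition above 50%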;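 note: 0% = DMSO wells and 100% = digitonin-killed cells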); settings: HepG2 viability, 24-48 h, at 10 µM, stronger effect = higher value
[3] = molecular target: L-lactate dehydrogenase (Plasmodium falciparum (isolate CDC / Honduras)) (UniProt Q27743); assay: PfLDH activity inhibition – cell lysate, 3D7 strain, counter-screen for P. falciparum growth inhibition project (AID 2304);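 note: 0% = vehicle and 100% = reference inhibitor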; settings: P. falciparum 3D7 crude extract, LDH APAD/NBT absorbance; at 2 µM; stronger effect = higher value
[4] = inhibition of 3D7 malaria parasite growth – strain 3D7 (AID 2306);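 note: 0% = DMSO wells and 100% = chloroquine plus artemisinin control wells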; settings: P. falciparum 3D7 erythrocytic growth, LDH absorbance, 72 h; at 2 µM; stronger effect = higher value
[5] = molecular target: Calcium-dependent protein kinase 1 (Plasmodium falciparum (isolate 3D7)) (UniProt P62344); assay: PfCDPK1 kinase inhibitors, biochemical, TCAMS library (AID 1159585; cut-off not given, nearly all actives have IC50 up to about 0.98 µM;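 note: inhibitors leave more ATP so luminescence rises with inhibition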); settings: recombinant PfCDPK1, Kinase-Glo ATP depletion luminescence
[6] = molecular target: Plasmodium falciparum protein kinase 6 (PK6, PF3D7_1337100) (UniProt Q8IDW1); assay: PfPK6 kinase inhibitors, biochemical, TCAMS library (AID 1159586); settings: recombinant PfPK6, Kinase-Glo ATP depletion luminescence
[7] = molecular target: Protein kinase 7 (PK7), Plasmodium falciparum 3D7 (PF3D7_0213400) (UniProt Q7YTF7); assay: inhibition of Plasmodium PK7 catalytic activity – biochemical, TCAMS antimalarial set, Kinase-Glo luminescence (AID 1159587); settings: recombinant PfPK7, Kinase-Glo ATP depletion luminescence
[8] = molecular target: Calcium-dependent protein kinase 4 (Plasmodium falciparum (isolate 3D7)) (UniProt Q8IBS5); assay: PfCDPK4 kinase inhibitors, biochemical, TCAMS library (AID 1159588; cut-off not given, nearly all actives have IC50 up to about 0.91 µM); settings: recombinant PfCDPK4, Kinase-Glo ATP depletion luminescence
Sequence of Calcium-dependent protein kinase 4 (Plasmodium falciparum (isolate 3D7)) (Q8IBS5 whole entry, looked up): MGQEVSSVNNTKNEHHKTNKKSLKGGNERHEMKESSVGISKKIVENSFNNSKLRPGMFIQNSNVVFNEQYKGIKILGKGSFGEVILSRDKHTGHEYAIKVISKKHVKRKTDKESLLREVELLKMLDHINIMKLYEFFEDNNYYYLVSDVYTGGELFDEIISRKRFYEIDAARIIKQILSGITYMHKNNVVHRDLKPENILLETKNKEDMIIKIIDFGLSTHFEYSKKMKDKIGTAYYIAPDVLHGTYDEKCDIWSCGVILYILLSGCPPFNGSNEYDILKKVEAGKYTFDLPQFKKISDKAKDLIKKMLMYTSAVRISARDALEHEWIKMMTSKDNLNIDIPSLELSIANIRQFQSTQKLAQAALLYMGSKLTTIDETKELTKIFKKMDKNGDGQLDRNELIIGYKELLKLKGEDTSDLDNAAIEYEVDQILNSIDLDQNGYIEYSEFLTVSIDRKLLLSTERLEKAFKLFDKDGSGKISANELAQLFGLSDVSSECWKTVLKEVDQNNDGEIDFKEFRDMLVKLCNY

Sequence of L-lactate dehydrogenase (Plasmodium falciparum (isolate CDC / Honduras)) (Q27743 whole entry, looked up): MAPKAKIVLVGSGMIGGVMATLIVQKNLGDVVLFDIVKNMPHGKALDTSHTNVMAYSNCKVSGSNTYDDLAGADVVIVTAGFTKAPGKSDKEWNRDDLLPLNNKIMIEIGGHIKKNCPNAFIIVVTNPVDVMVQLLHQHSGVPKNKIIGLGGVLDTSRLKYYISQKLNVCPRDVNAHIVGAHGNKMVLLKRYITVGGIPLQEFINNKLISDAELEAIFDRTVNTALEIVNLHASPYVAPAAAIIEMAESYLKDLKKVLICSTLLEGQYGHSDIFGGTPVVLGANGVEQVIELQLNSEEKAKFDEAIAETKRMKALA
Sequence of Plasmodium falciparum protein kinase 6 (PK6, PF3D7_1337100) (Q8IDW1 1-305): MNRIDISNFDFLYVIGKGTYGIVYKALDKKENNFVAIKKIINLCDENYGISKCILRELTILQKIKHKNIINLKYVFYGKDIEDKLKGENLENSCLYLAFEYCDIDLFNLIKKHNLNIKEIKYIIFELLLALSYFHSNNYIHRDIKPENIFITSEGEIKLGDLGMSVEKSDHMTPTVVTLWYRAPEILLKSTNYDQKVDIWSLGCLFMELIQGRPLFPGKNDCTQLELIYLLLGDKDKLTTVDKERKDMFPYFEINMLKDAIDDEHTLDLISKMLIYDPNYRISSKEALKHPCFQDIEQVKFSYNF
Sequence of Calcium-dependent protein kinase 1 (Plasmodium falciparum (isolate 3D7)) (P62344 whole entry, looked up): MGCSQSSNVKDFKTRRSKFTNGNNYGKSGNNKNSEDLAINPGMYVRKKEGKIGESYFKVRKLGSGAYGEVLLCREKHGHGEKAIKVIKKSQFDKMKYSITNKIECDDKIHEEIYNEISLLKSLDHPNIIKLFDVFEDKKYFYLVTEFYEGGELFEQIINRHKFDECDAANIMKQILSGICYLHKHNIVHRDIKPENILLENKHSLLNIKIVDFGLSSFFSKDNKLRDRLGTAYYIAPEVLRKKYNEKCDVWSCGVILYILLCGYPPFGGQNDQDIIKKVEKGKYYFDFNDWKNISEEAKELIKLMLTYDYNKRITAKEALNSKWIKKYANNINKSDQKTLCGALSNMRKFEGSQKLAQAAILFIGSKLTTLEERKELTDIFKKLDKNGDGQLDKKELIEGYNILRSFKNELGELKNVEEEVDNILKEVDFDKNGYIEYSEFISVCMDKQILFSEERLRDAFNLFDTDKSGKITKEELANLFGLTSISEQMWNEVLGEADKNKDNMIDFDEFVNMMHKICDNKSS
Sequence of Protein kinase 7 (PK7), Plasmodium falciparum 3D7 (PF3D7_0213400) (Q7YTF7 1-343): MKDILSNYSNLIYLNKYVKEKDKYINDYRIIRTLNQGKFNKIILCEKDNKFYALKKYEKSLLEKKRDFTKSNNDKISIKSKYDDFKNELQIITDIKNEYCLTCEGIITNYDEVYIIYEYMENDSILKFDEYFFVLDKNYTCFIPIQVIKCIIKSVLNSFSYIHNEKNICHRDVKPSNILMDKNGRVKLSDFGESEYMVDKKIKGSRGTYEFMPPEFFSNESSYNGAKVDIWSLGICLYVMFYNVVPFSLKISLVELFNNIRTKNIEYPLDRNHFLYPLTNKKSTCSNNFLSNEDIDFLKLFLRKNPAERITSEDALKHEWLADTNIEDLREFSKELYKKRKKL

CC(=O)N(C)C1CCN(Cc2ccc(-c3ccc(-c4nc5ccc(F)cc5[nH]4)s3)cc2)C1 (stereo unspecified)
active: growth inhibition [4] 98%
inactive: growth inhibition [1] 22% | inhibition [2] 46% | inhibition [3] 1% | outcome [5] | outcome [6] | outcome [7] | outcome [8]

COc1ccc(-c2cnc(N)c(-c3ccc(C(N)=O)cc3)c2)cc1OC
active: growth inhibition [1] 98% | growth inhibition [4] 96%
inactive: inhibition [2] 11% | inhibition [3] 4% | outcome [5] | outcome [6] | outcome [7] | outcome [8]

Cc1[nH]c(C)c(-c2ccc(-c3ccc(C#N)cc3)nc2)c(=O)c1Br
inactive: inhibition [2] 5% | inhibition [3] 7% | outcome [5] | outcome [6] | outcome [7] | outcome [8]
active: growth inhibition [1] 87% | growth inhibition [4] 97%

Cc1ccc(O)c(-c2cc(C(=O)Nc3ccc(S(=O)(=O)N4CCCCCC4)cc3)[nH]n2)c1
active: growth inhibition [1] 80% | growth inhibition [4] 100%
inactive: inhibition [2] 25% | inhibition [3] 4% | outcome [5] | outcome [6] | outcome [7] | outcome [8]

CCN(CC)CCn1c2ccccc2c2ccc(C(=O)Nc3ccc4sc(C)nc4c3)cc21
active: inhibition [2] 97% | growth inhibition [4] 84%
inactive: growth inhibition [1] 26% | inhibition [3] -5% | outcome [5] | outcome [6] | outcome [7] | outcome [8]

CC(C)(C)OC(=O)C1CCCN(Cc2ccc(-c3cccc(-c4nc5ccccc5[nH]4)c3)cc2)C1 (stereo unspecified)
inactive: growth inhibition [1] 27% | inhibition [2] 37% | inhibition [3] 4% | outcome [5] | outcome [6] | outcome [7] | outcome [8]
active: growth inhibition [4] 93%

COc1ccc2nccc([C@@H](O)CN3CCC(NCc4nc5cc(F)ccc5o4)CC3)c2c1
inactive: growth inhibition [1] 12% | inhibition [2] 14% | inhibition [3] -8% | outcome [5] | outcome [6] | outcome [7] | outcome [8]
active: growth inhibition [4] 102%

CCCNc1ccc2nccc(CCN3CCC(NCc4ccc5c(c4)NC(=O)CS5)CC3)c2n1
active: growth inhibition [4] 94%
inactive: growth inhibition [1] 17% | inhibition [2] -2% | inhibition [3] -5% | outcome [5] | outcome [6] | outcome [7] | outcome [8]

COc1cc(NC(=O)c2cc([N+](=O)[O-])ccc2NC(=O)CNC2CCCC(C)C2C)cc(OC)c1 (stereo unspecified)
inactive: inhibition [2] 21% | inhibition [3] 4% | outcome [5] | outcome [6] | outcome [7] | outcome [8]
active: growth inhibition [1] 80% | growth inhibition [4] 97%

NCCNc1ccnc2cc(Cl)ccc12
inactive: inhibition [2] 9% | inhibition [3] 4% | outcome [5] | outcome [6] | outcome [7] | outcome [8]
active: growth inhibition [1] 54% | growth inhibition [4] 101%

CO/C(=C\C=C\c1cc2cc(Cl)c(Cl)cc2[nH]1)C(=O)NCCCN1CC(C)N(C)CC1C (stereo unspecified)
active: growth inhibition [1] 73% | growth inhibition [4] 92%
inactive: inhibition [2] 38% | inhibition [3] -2% | outcome [5] | outcome [6] | outcome [7] | outcome [8]

O=C(NC1CCN(Cc2cccc(C(F)(F)F)c2)CC1)c1ccc(-c2cccc(C(F)(F)F)c2)s1
inactive: inhibition [2] 36% | inhibition [3] -2% | outcome [5] | outcome [6] | outcome [7] | outcome [8]
active: growth inhibition [1] 54% | growth inhibition [4] 94%

Cc1ccc(-c2nc3ccccc3o2)cc1NCc1cc(Cc2ccccc2)ccc1O
inactive: inhibition [2] 45% | inhibition [3] -4% | outcome [5] | outcome [6] | outcome [7] | outcome [8]
active: growth inhibition [1] 50% | growth inhibition [4] 82%

CNCCNCc1cccc(-c2ccc(-c3nc4ccccc4[nH]3)s2)c1
inactive: growth inhibition [1] 9% | inhibition [2] 8% | inhibition [3] 0% | outcome [5] | outcome [6] | outcome [7] | outcome [8]
active: growth inhibition [4] 99%

Cc1ccc2[nH]c3c(c2c1)CC(C(=O)NCCC(C)C)NC31CCN(Cc2ccccc2)CC1 (stereo unspecified)
active: growth inhibition [1] 50% | growth inhibition [4] 95%
inactive: inhibition [2] 15% | inhibition [3] 6% | outcome [5] | outcome [6] | outcome [7] | outcome [8]

O=C(NCC1CC1)C1CCN(C(c2ccccc2)c2ccc(Cl)c(Cl)c2)CC1 (stereo unspecified)
active: growth inhibition [1] 96% | growth inhibition [4] 97%
inactive: inhibition [2] 7% | inhibition [3] -1% | outcome [5] | outcome [6] | outcome [7] | outcome [8]

COc1ccc(C)cc1NC(=O)CSc1nc2cccnc2n1C1CCCCC1
active: growth inhibition [1] 78% | growth inhibition [4] 89%
inactive: inhibition [2] 14% | inhibition [3] -8% | outcome [5] | outcome [6] | outcome [7] | outcome [8]

O=C(Nc1ccc(S(=O)(=O)N2CCOCC2)cc1)c1cc(-c2cc(Cl)ccc2O)n[nH]1
inactive: inhibition [2] 40% | inhibition [3] -3% | outcome [5] | outcome [6] | outcome [7] | outcome [8]
active: growth inhibition [1] 59% | growth inhibition [4] 96%

Oc1c(C(Nc2ccccn2)c2ccc(Cl)cc2Cl)ccc2cccnc12 (stereo unspecified)
active: growth inhibition [1] 60% | growth inhibition [4] 88%
inactive: inhibition [2] 42% | inhibition [3] 1% | outcome [5] | outcome [6] | outcome [7] | outcome [8]

Cc1cc(C(=O)Nc2ccc(-c3ccccc3)cc2)no1
active: growth inhibition [1] 94% | growth inhibition [4] 90%
inactive: inhibition [2] 6% | inhibition [3] -3% | outcome [5] | outcome [6] | outcome [7] | outcome [8]

COc1ccc2c(NN=Cc3cccc([N+](=O)[O-])c3)cc(C)nc2c1
inactive: inhibition [2] 18% | inhibition [3] -6% | outcome [5] | outcome [6] | outcome [7] | outcome [8]
active: growth inhibition [1] 97% | growth inhibition [4] 101%

CN(C)c1ccc(NC2=NC(C)(C)N=C(N)N2)cc1
active: growth inhibition [4] 95%
inactive: growth inhibition [1] 5% | inhibition [2] -1% | inhibition [3] -4% | outcome [5] | outcome [6] | outcome [7] | outcome [8]

CCCCN1C(=O)[C@H]2CC(=O)CC(C3CCCCC3)[C@H]2C1=O (stereo partly specified)
inactive: growth inhibition [1] 1% | inhibition [2] -1% | inhibition [3] -5% | outcome [5] | outcome [6] | outcome [7] | outcome [8]
active: growth inhibition [4] 97%

O=C(NCCc1cccc(Cl)c1Cl)c1cnc(N2CCN(c3ccncc3)CC2)c(Cl)c1
active: growth inhibition [1] 99% | growth inhibition [4] 100%
inactive: inhibition [2] 47% | inhibition [3] 0% | outcome [5] | outcome [6] | outcome [7] | outcome [8]

O=C(NC1CCCCC1)C1CCCN(C(=O)c2ccc(O)c(-c3ccc(Cl)c(Cl)c3)c2)C1 (stereo unspecified)
inactive: growth inhibition [1] 42% | inhibition [2] 22% | inhibition [3] 0% | outcome [5] | outcome [6] | outcome [7] | outcome [8]
active: growth inhibition [4] 89%

O=C(Nc1cccc(N2CCC(NCc3cccnc3)CC2)c1)c1cccc(C(F)(F)F)c1
active: growth inhibition [4] 98%
inactive: growth inhibition [1] 2% | inhibition [2] 26% | inhibition [3] -3% | outcome [5] | outcome [6] | outcome [7] | outcome [8]

c1ccc(Cn2nnnc2-c2cccc(Nc3ccnc4cc(-c5nccs5)ccc34)c2)cc1
active: inhibition [2] 51% | growth inhibition [4] 87%
inactive: growth inhibition [1] 46% | inhibition [3] -4% | outcome [5] | outcome [6] | outcome [7] | outcome [8]

CC(C)NCc1cccc(-c2cccc(NC(=O)c3cccc(C#N)c3)c2)c1
inactive: growth inhibition [1] 22% | inhibition [2] 12% | inhibition [3] -4% | outcome [5] | outcome [6] | outcome [7] | outcome [8]
active: growth inhibition [4] 99%

CCOc1ccc(Nc2nc(N)c3ccccc3n2)cc1
inactive: growth inhibition [1] 6% | inhibition [2] 28% | inhibition [3] 2% | outcome [5] | outcome [6] | outcome [7] | outcome [8]
active: growth inhibition [4] 90%

CC1(C)N=C(N)NC(NOCCCCCCONC2=NC(C)(C)N=C(N)N2)=N1
active: growth inhibition [1] 98% | growth inhibition [4] 95%
inactive: inhibition [2] 34% | inhibition [3] -4% | outcome [5] | outcome [6] | outcome [7] | outcome [8]

Cn1c2c(c3ccccc31)CN(CCC1(c3ccc(Cl)c(Cl)c3)CN(C(=O)Cc3ccccc3)CCO1)CC2 (stereo unspecified)
inactive: inhibition [2] 22% | inhibition [3] 0% | outcome [5] | outcome [6] | outcome [7] | outcome [8]
active: growth inhibition [1] 91% | growth inhibition [4] 95%

NC(N)=Nc1ccc(OCCCCCOc2ccc(N=C(N)N)c(Cl)c2)cc1Cl
inactive: inhibition [2] 18% | inhibition [3] 6% | outcome [5] | outcome [6] | outcome [7] | outcome [8]
active: growth inhibition [1] 92% | growth inhibition [4] 92%

CCCC(C)Nc1nc(C)cc(N[C@@H](Cc2ccccc2)C(=O)NCCOc2ccccc2)n1 (stereo partly specified)
inactive: inhibition [2] 10% | inhibition [3] -1% | outcome [5] | outcome [6] | outcome [7] | outcome [8]
active: growth inhibition [1] 68% | growth inhibition [4] 101%

CC(C)(C)c1ccc(NC(=O)c2ccc(CN3CCCN(Cc4cccc(O)c4)CC3)cc2)cc1
active: growth inhibition [1] 62% | inhibition [2] 54% | growth inhibition [4] 102%
inactive: inhibition [3] 1% | outcome [5] | outcome [6] | outcome [7] | outcome [8]

CCNc1cc(C(=O)N[C@@H](Cc2ccccc2)[C@H](O)CNC2(CC(C)C)CC2)cc(N2CCCCS2(=O)=O)c1
inactive: growth inhibition [1] 29% | inhibition [2] -3% | inhibition [3] -5% | outcome [5] | outcome [6] | outcome [7] | outcome [8]
active: growth inhibition [4] 87%

Cc1nc(N2CCC(C)CC2)c2c3c(sc2n1)CCCC3
inactive: growth inhibition [1] 39% | inhibition [2] 13% | inhibition [3] 1% | outcome [5] | outcome [6] | outcome [7] | outcome [8]
active: growth inhibition [4] 93%

COc1cccc(NC(=O)c2cc(C(=O)Nc3cccc(OC)c3)cc([N+](=O)[O-])c2)c1
inactive: inhibition [2] 1% | inhibition [3] -3% | outcome [5] | outcome [6] | outcome [7] | outcome [8]
active: growth inhibition [1] 61% | growth inhibition [4] 99%
